The text below walks through data of PubChem BioAssay (EPA / NIEHS).

For orientation: AC50 means the midpoint of the concentration-response curve, whichever way the signal moves.

The source made the active and inactive calls. How the source made its calls: active means hit-call score of the fitted dose curve at least 0.9, where 1 is the maximum; inactive means score below 0.9.

The nature of assay [1]: APR_HepG2_CellLoss_72hr: Apredica 72-hour HepG2 Assay for Cell Loss (AID 2282915). As to conditions: high-content imaging. The gist of the method:
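HepG2 cells exposed 72 h to compound at 0.39–200 uM (10 concentrations, duplicate) in 0.5% DMSO. Fixed with 3.7% formaldehyde and Hoechst 33342-stained. Imaged at 20x; nuclear count gives cell number, fitted bidirectionally versus DMSO.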

Assay [2] can be described thus: APR_HepG2_P-H2AX_72hr: Apredica 72-hour HepG2 Assay for H2AX Phosphorylation (AID 2282916).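 Further: phospho-histone H2A.x immunostain intensity per cell marking DNA damage.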 Particulars: imaging, actives raise or lower the signal. The method in brief: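 Following 72 hr treatment with 0.39–200 uM compound, HepG2 cells were formaldehyde-fixed, permeabilized and stained for phospho-H2A.x; signal was measured by high-content imaging and fitted bidirectionally against DMSO controls.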

A short description of assay [3]: APR_HepG2_MitoMembPot_72hr: Apredica 72-hour HepG2 Assay for Mitochondrial Membrane Potential (AID 2282917). Particulars: imaging, actives raise or lower the signal. The method in brief:
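HepG2 cells dosed 72 hr with compound at 0.39–200 uM in duplicate, 0.5% v/v DMSO final. Mitochondria stained with 250 nM MitoTracker Red CMXRos for 30 min before formaldehyde fixation, imaged by high-content fluorescence; bidirectional fit versus DMSO.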

Assay [4] is described as follows: APR_HepG2_MitoticArrest_72hr: Apredica 72-hour HepG2 Assay for Mitotic Arrest (AID 2282918). As to conditions: high-content imaging, actives raise or lower the signal. The method in brief:
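High-content imaging of fixed human HepG2 cells after 72 h compound exposure (0.39–200 uM, duplicates, 0.5% DMSO); mitotic arrest scored from phospho-histone H3 and nuclear Hoechst staining relative to DMSO.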

Assay [5] can be described thus: APR_HepG2_MicrotubuleCSK_72hr: Apredica 72-hour HepG2 Assay for Microtubule CSK Stabilty (AID 2282919). Particulars: HepG2 microtubule cytoskeleton, high-content imaging, actives raise or lower the signal. The gist of the method: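 HepG2 cells were exposed 72 hr to compound at 0.39–200 uM in duplicate (0.5% DMSO final), then fixed and permeabilized. Alpha-tubulin immunofluorescence was imaged by high-content microscopy, with bidirectional fitting against DMSO and taxol as positive control.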

The nature of assay [6]: APR_HepG2_P-H2AX_24hr: Apredica 24-hour HepG2 Assay for H2AX Phosphorylation (AID 2282920). Particulars: high-content imaging, actives raise or lower the signal. The method in brief:
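High-content imaging of phospho-histone H2A.x immunofluorescence, nuclei counterstained with Hoechst 33342, in fixed HepG2 cells. Compounds ran 0.39–200 uM in duplicate for 24 h, final DMSO 0.5%. Signal change fitted both directions against DMSO.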

A short description of assay [7]: APR_HepG2_StressKinase_72hr: Apredica 72-hour HepG2 Assay for Stress Kinase (AID 2282921). Particulars: HepG2 stress kinase (phospho-c-Jun) imaging, actives raise or lower the signal. The gist of the method:
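Fluorescence intensity of Cy3-tagged anti-phospho-c-Jun antibody, quantified per cell from Hoechst-defined nuclei across six images per well, served as the read-out following 72 h exposure (0.39–200 uM, 0.5% v/v DMSO).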

Assay [8] in a line: APR_HepG2_StressKinase_24hr: Apredica 24-hour HepG2 Assay for Stress Kinase (AID 2282922). Particulars: HepG2 stress kinase (phospho-c-Jun) imaging, actives raise or lower the signal. The method in brief: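 HepG2 cells exposed 24 h to 0.39–200 uM compound in duplicate (0.5% v/v DMSO final). Cells fixed in 3.7% formaldehyde, permeabilized and immunostained for phospho-c-Jun; read by high-content fluorescence imaging, fitted bidirectionally against DMSO.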

Assay [9] in a line: APR_HepG2_p53Act_72hr: Apredica 72-hour HepG2 Assay for p53 Activation (AID 2282923).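 Further: average cellular p53 protein immunofluorescence intensity in HepG2 cells.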 Particulars: high-content imaging, actives raise or lower the signal. The gist of the method:
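HepG2 monolayers receive test compounds in duplicate at ten concentrations (0.39 through 200 uM) for 72 hr. They are then formaldehyde-fixed, antibody-labelled for p53, Hoechst-stained and imaged, with activity fitted bidirectionally versus DMSO.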

The nature of assay [10]: APR_HepG2_MitoMass_72hr: Apredica 72-hour HepG2 Assay for Mitochondrial Mass (AID 2282924).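 Further: MitoTracker Red CMXRos stain intensity per cell imaged as mitochondrial mass.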 As to conditions: high-content imaging, actives raise or lower the signal. The method in brief:
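HepG2 cells dosed 72 hr at 0.39–200 uM (0.5% DMSO), in duplicate. MitoTracker Red CMXRos 250 nM loaded 30 min before formaldehyde fixation; high-content fluorescence imaging, bidirectional fit versus DMSO.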

A short description of assay [11]: APR_HepG2_NuclearSize_72hr: Apredica 72-hour HepG2 Assay for Nuclear Size (AID 2282925). Particulars: high-content imaging, actives raise or lower the signal. The gist of the method:
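HepG2 cells dosed 72 h at 0.39–200 uM (10 concentrations, duplicate) in 0.5% v/v DMSO final. Fixed, Hoechst 33342-stained nuclei imaged; nuclear diameter measured by automated image analysis. Bidirectional fit versus DMSO.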

Assay [12] is described as follows: ATG_CRE_CIS: Attagene CIS-FACTORIAL HepG2 Assay for human cAMP Responsive Element (CRE) binding protein 3 (AID 2282926). Particulars: HepG2 CRE cis-reporter, Attagene multiplexed mRNA; actives raise or lower the signal. The gist of the method: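 Multiplexed transcription-unit reporters transfected into HepG2; 24 h dosing; RT-PCR/capillary electrophoresis fluorescence read-out; bidirectional fit vs DMSO.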

Assay [13] concerns the target CCAAT/enhancer-binding protein beta (Homo sapiens) (UniProt P17676). The experiment in a line: ATG_C_EBP_CIS: Attagene CIS-FACTORIAL HepG2 Assay for human CCAAT/Enhancer Binding Protein (C/EBP) beta (AID 2282927). As to conditions: HepG2 Attagene cis-factorial transcription factor reporter; actives raise or lower the signal. The gist of the method: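 HepG2 transiently transfected with multiplexed reporter units under cis-regulatory promoters reporting endogenous C/EBPb activity. After 24 h exposure, reporter mRNA assayed by RT-PCR, fluorescent labelling, HpaI digestion and capillary electrophoresis; bidirectional fitting versus DMSO.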

Assay [14] in a line: ATG_CMV_CIS: Attagene CIS-FACTORIAL HepG2 Assay for human CMV (Internal Marker) (AID 2282928).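 Further: endpoint acts as a background internal control marker rather than a target.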 Particulars: HepG2 CMV promoter reporter, transcription factor profiling; actives raise or lower the signal. The gist of the method:
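CMV internal-marker background readout in transiently transfected HepG2 cells bearing cis-regulated reporter units. Reporter mRNA is measured 24 h after dosing by RT-PCR and capillary electrophoresis, with bidirectional fitting against DMSO.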

Assay [15] can be described thus: ATG_DR4_LXR_CIS: Attagene CIS-FACTORIAL HepG2 Assay for human Liver X Receptor (LXR), DR4 submotif (AID 2282929). Particulars: HepG2 Attagene DR4 cis-reporter, mRNA transcription; actives raise or lower the signal. The gist of the method:
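The endpoint is DR4-element-driven reporter transcripts after 24 h chemical exposure of transfected HepG2 cells. These were measured via RT-PCR and capillary electrophoresis, and gain or loss of signal was fitted relative to DMSO controls.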

The target of assay [16] is Aryl hydrocarbon receptor (Homo sapiens) (UniProt P35869). Kind of assay: ATG_Ahr_CIS: Attagene CIS-FACTORIAL HepG2 Assay for human Aryl Hydrocarbon Receptor (Ahr) (AID 2282930). Particulars: HepG2 AhR cis-factorial reporter transcription; actives raise or lower the signal. The gist of the method:
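HepG2 cells transiently transfected with cis-element-driven multiplexed reporter units; endogenous AhR activity read as reporter mRNA 24 h after dosing, via RT-PCR, 6-FAM labelling, HpaI digestion and capillary electrophoresis. Bidirectional fit relative to DMSO.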

Assay [17] can be described thus: ATG_AP_1_CIS: Attagene CIS-FACTORIAL HepG2 Assay for human Activator Protein 1 (AP-1) (AID 2282931). As to conditions: HepG2 Attagene cis-factorial AP-1 reporter mRNA; actives raise or lower the signal. The gist of the method:
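Readout is reporter transcript level from endogenous transcription factor activity, quantified by RT-PCR with fluorescent primer extension and capillary electrophoresis. Transiently transfected HepG2 cells, 24 h exposure. Curves fitted both directions versus DMSO.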

The nature of assay [18]: ATG_BRE_CIS: Attagene CIS-FACTORIAL HepG2 Assay for human Bone Morphogenetic Protein (BMP) Response Element (BRE) (AID 2282933). As to conditions: HepG2 BMP response element reporter, Attagene transcription factor profiling; actives raise or lower the signal. The gist of the method:
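After a 24 h chemical treatment, transiently transfected HepG2 cells were lysed for RNA; reporter transcripts were quantified by fluorescent RT-PCR and capillary electrophoresis, normalised to DMSO.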

The target in assay [19] is Retinoic acid receptor alpha (Homo sapiens) (UniProt P10276). Kind of assay: ATG_DR5_RAR_CIS: Attagene CIS-FACTORIAL HepG2 Assay for human Retinoic Acid Receptor Alpha (RARE), DR5 submotif (AID 2282934). As to conditions: HepG2 Attagene cis-factorial RARE DR5 reporter, mRNA; actives raise or lower the signal. The gist of the method:
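HepG2 cells transiently transfected with multiplexed reporter units; DR5 cis-element drives reporter through endogenous transcription factors. After 24 h dosing, reporter mRNA quantified by RT-PCR, fluorescent labeling, HpaI digestion and capillary electrophoresis; bidirectional fitting versus DMSO.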

Assay [20] in a line: ATG_AP_2_CIS: Attagene CIS-FACTORIAL HepG2 Assay for human Activator Protein 2 (AP-2) (AID 2282932). Particulars: HepG2 AP-2 cis-reporter, Attagene transcription factor profiling; actives raise or lower the signal. The gist of the method:
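Multiplexed mRNA reporter assay in HepG2: cis-regulated units report endogenous factor activity after 24 h treatment. Fluorescence from capillary electrophoresis of RT-PCR products gives the signal, with DMSO as baseline.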

Chain of CCAAT/enhancer-binding protein beta (Homo sapiens) (P17676 whole entry, looked up): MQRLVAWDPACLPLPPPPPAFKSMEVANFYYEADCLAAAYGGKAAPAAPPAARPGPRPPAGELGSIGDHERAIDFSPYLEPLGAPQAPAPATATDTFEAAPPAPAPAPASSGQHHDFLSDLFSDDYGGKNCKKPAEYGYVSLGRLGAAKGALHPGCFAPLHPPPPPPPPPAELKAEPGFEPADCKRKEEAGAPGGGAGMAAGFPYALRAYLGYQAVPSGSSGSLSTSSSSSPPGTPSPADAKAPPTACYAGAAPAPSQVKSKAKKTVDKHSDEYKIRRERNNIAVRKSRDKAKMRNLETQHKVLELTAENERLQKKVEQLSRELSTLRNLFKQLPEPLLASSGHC
Chain of Aryl hydrocarbon receptor (Homo sapiens) (P35869 whole entry, looked up): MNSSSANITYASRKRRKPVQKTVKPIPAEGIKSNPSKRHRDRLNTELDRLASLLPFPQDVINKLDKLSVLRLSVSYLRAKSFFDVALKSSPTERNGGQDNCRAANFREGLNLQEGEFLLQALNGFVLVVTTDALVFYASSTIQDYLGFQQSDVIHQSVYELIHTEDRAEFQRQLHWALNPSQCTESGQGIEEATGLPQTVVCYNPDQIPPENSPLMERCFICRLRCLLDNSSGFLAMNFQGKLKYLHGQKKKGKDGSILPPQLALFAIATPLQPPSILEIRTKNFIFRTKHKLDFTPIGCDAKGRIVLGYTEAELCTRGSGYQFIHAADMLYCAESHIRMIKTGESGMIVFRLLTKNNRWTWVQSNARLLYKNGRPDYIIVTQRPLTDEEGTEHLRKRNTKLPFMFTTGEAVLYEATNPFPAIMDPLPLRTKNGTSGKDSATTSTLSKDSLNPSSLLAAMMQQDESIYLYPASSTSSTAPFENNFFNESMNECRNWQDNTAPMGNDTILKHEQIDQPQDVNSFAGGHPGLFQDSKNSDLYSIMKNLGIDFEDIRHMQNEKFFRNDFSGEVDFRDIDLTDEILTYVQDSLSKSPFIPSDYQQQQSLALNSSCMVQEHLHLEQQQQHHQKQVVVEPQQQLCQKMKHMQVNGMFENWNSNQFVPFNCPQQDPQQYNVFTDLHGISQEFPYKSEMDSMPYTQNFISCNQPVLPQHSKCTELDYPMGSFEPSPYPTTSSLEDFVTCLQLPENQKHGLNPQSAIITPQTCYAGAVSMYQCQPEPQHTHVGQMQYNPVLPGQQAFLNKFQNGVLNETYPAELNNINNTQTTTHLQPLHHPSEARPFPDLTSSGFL
Chain of Retinoic acid receptor alpha (Homo sapiens) (P10276 whole entry, looked up): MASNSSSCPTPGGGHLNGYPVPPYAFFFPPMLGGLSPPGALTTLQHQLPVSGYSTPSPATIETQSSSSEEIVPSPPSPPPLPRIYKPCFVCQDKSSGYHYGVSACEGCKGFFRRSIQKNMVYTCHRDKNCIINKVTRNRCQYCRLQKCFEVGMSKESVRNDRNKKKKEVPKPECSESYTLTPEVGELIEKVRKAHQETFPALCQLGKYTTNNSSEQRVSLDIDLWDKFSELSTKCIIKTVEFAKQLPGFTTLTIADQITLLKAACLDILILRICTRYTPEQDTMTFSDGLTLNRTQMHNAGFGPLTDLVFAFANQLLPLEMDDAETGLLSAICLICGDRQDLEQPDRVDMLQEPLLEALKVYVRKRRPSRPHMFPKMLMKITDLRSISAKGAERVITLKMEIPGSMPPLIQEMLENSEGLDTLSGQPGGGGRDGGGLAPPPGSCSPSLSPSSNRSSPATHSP

As for `Nc1ccc(S(=O)(=O)c2ccc(N)cc2)cc1`, the result in assay [1], in [2], in [3], in assay [4], in assay [5] and in assay [6] was inactive. In addition, the result in assay [7], in assay [8], in [9], in [10], in assay [11] and in assay [12] was inactive. The result in assay [13], in assay [14], in [15], in assay [16], in assay [17] and in [18] was inactive. The compound was called inactive in assay [19].

On to `O=[N+]([O-])C(CO)(CO)CO`, for which the AC50 was 107 µM (active) in assay [1]; 118 µM (active) in assay [2]; 105 µM (active) in assay [4]; 112 µM (active) in [7]; 119 µM (active) in assay [9]; 68.9 µM (active) in assay [16]. In addition, the outcome in [3], in assay [5], in assay [6], in assay [8], in assay [10] and in assay [11] was inactive. Besides, the outcome in assay [12], in assay [13], in assay [15], in assay [17] and in assay [20] was inactive.

On to `O=C(O)Cc1ccccc1Nc1c(Cl)cccc1Cl`, for which the concentration at half-maximal activity (AC50) in assay [1] is 107 µM (active); in [15], 68.7 µM (active); in assay [16], 67.3 µM (active). In addition, the call in [2], in assay [3], in [4], in assay [5], in [6] and in assay [7] was inactive. Moreover, the result in [8], in assay [9], in [10], in assay [11], in assay [12] and in assay [13] was inactive. For the same compound, the result in assay [14] and in assay [17] was inactive.

For `OC[C@@H](O)[C@@H](O)[C@H](O)[C@H](O)CO`, the result in [1], in [2], in assay [3], in assay [4], in assay [5] and in assay [6] was inactive. In addition, the call in assay [7], in assay [8], in assay [9], in [10], in [11] and in assay [12] was inactive. The outcome in assay [13], in assay [14], in assay [15], in assay [16], in assay [17] and in [20] was inactive. Also, the result in assay [18] and in assay [19] was inactive.

With `Cc1ccc2ncccc2c1`, the outcome in [1], in assay [2], in assay [3], in assay [4], in assay [5] and in assay [6] was inactive. For the same compound, the outcome in [7], in assay [8], in assay [9], in assay [10], in assay [11] and in assay [12] was inactive. For the same compound, the result in [13], in assay [14], in assay [15], in [16] and in assay [17] was inactive.

In the case of `COc1ccc2c(c1)c(CC(=O)O)c(C)n2C(=O)c1ccc(Cl)cc1`, the result in [1], in [2], in assay [3], in [4], in assay [5] and in assay [6] was inactive. The call in assay [7], in [8], in assay [9], in assay [10], in [11] and in [12] was inactive. The outcome in [13], in assay [14], in [15], in assay [16], in assay [17] and in assay [19] was inactive.

Take `O=c1[nH]cc(F)c(=O)[nH]1`: the concentration at half-maximal activity (AC50) in [1] is 2.45 µM (active); in assay [14], 8.27 µM (active); in [17] it was 12.9 µM (active). For the same compound, the compound was classed as inactive in assay [2], in assay [3], in [4], in [5], in assay [6] and in assay [7]. The outcome in assay [8], in assay [9], in assay [10], in [11], in assay [12] and in assay [13] was inactive. Further, the compound was called inactive in assay [15], in assay [16], in assay [20] and in [18].
